# High-throughput results (PubChem)
# M1 PAM parental: M1 PAM counterscreen hit in parental CHO-K1 cells; ATP EC20, Fluo-8 calcium fluorescence; 0% at ATP EC20, 100% at ATP max; activation, % at 3 µM; 360,000 compounds, 0.02% hits;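 active means activation above the run cutoff, the mean activation of all test compounds plus 3 SD, cut at about 40% in these data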;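 further: peak over basal fluorescence ratio in a 140 s read after ATP addition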
# CHO-K1 Ca antag: nonselective inhibitor or artifact in parental CHO-K1 cells; ATP-induced calcium, Fluo-8 fluorescence; 360,000 compounds, 0.6% hits; inhibition, % at 3 µM;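 active means inhibition above a per-plate cutoff, the plate's mean sample inhibition plus 3 SD, cut at about 24% in these data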;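 further: 0% = DMSO plus EC80 ATP and 100% = DMSO alone without ATP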
# CHRM1 antagonist: antagonists of human M1 muscarinic receptor. P11229. CHO-K1 hM1, Fluo-8 calcium fluorescence, ACh EC80 antagonist. inhibition, % at 3 µM. 360,000 compounds, 1.3% hits;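 active means percent inhibition above its own plate's cutoff, namely the mean of that plate's compound wells plus 3 SD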;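 further: peak over basal fluorescence ratio during 140 s after agonist addition; 0% = ACh EC80 plus DMSO and 100% = DMSO alone without agonist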
# Target sequence (P11229 whole entry, looked up): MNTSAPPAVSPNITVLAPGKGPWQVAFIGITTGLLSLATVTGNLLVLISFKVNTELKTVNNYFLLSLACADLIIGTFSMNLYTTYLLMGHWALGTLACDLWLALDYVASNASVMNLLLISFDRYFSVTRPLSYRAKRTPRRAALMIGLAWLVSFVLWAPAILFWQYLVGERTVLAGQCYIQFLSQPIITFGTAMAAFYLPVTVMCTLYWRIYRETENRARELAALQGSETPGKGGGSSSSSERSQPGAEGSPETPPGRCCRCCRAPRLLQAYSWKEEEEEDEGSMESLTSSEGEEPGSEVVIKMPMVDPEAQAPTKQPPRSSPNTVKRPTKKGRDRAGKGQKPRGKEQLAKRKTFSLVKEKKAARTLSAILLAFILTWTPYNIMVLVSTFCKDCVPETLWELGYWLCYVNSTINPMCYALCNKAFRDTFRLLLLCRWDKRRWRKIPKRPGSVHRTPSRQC
# CHRM1 PAM: positive allosteric modulators of human M1 muscarinic receptor. P11229. activation, % at 3 µM. 360,000 compounds, 0.088% hits. CHO-K1 hM1, Fluo-8 calcium fluorescence, ACh EC20; 0% = ACh EC20, 100% = maximal ACh; in the data active means activation above about 19%, passing the limit was not always enough
# M1 ag: activates human CHRM1 receptor; 360,000 compounds, 0.33% hits; P11229; activation, % at 3 µM; CHO-K1 hM1, Fluo-8 calcium fluorescence, agonist mode; 0% DMSO, 100% acetylcholine EC100;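 active means activation above the run's mean compound activation plus 3 SD, cut at about 16% in these data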;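 further: peak over basal fluorescence ratio within a 140 s kinetic read after compound addition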
# M1 ag parental: M1 agonist counterscreen hit in parental CHO-K1 cells; Fluo-8 calcium fluorescence; scaled to maximal ATP response, vehicle zero; activation, % at 3 µM; 360,000 compounds, 0.48% hits; in the data active means activation above about 15%;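 further: untransfected CHO-K1 host cells lacking M1 receptor as counterscreen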
# Active calls of the source: *. Most compounds without a hit are left out; they make up all but 2.4% or so of the library.
SMILES,M1 PAM parental,CHO-K1 Ca antag,CHRM1 antagonist,CHRM1 PAM,M1 ag,M1 ag parental
CC1CCc2nn(CC(=O)N3CCc4ccccc43)cc2C1 (configuration not stated),9,6,102*,-34,-14,1
Cc1cccc(NS(=O)(=O)c2cccc(C(=O)NCC(c3ccco3)N3CCCCC3)c2)c1 (configuration not stated),-21,1,6,-3,-7,1
c1ccc(-c2ccc(OCCCNC3CCCC3)cc2)cc1,-7,14,36*,-29,0,14
Nc1ncnc2c1ncn2[C@@H]1O[C@H](CNS(=O)(=O)C2CC2)[C@@H](O)[C@H]1O,12,-15,-5,4,-2,1
O=C(c1cc2ccccc2o1)N1CCCC1,13,-5,-7,20,-16,-1
COc1ccc(C2C3=C(COC3=O)Oc3cc4c(cc32)OCO4)cc1OC (configuration not stated),8,-14,-25,29*,-1,0
OC(C#CCN1CCCC1)c1ccccc1 (configuration not stated),1,1,17,-20,-12,0
OCCCCCNc1ncnc2ccccc12,3,3,14,-6,0,15*
Cc1ccc(NC(=O)CC2Oc3ccc(C)cc3NC2=O)cc1 (configuration not stated),0,9,-13,10,-2,0
NS(=O)(=O)c1ccc(NC(=S)NCc2ccc(F)cc2)cc1,13,-1,-16,11,-4,0
Cc1cc(O)c(C=Nc2cccc(Cl)c2)c(=O)o1,17,7,-2,4,-2,2
COc1ccc(CNC(=O)c2sc(=O)n(Cc3ccccc3C)c2C)cc1,-9,6,7,-7,34*,17*
Nc1nc2n(n1)C(=O)CC(c1ccccc1[N+](=O)[O-])N2 (configuration not stated),18,-15,-4,9,-4,1
Fc1ccc(-n2c(=S)[nH]c3cccnc32)cc1,12,-9,-8,1,-5,0
CCOC(=O)C1CCCN(C(=O)Cn2sc3nc(C)cc(C)c3c2=O)C1 (configuration not stated),29,-10,-11,5,22*,4
CCOC(=O)CC1C(=O)NCCN1C(=O)c1cccc(OC)c1 (configuration not stated),-29,18,28*,-14,-2,0
CCOC(=O)c1sc(-c2ccccn2)nc1C,17,-2,-8,7,-6,16*
CN1CCS/C1=C/C=C1/SC(=S)N(Cc2ccccc2)C1=O,11,16,25,-8,12,11
Cc1ccc2nc(N(CCCN(C)C)C(=O)c3ccc(S(=O)(=O)N4CCCCCC4)cc3)sc2c1,-3,7,4,0,-4,7
CCOC(=O)N1CCC(NC(=O)c2cccc3c2C(=O)N(CCOC)C3)CC1,-1,-1,9,-10,-4,0
CC1(c2ccc([N+](=O)[O-])cc2)Nc2ccccc2S1 (configuration not stated),1,13,-3,4,0,15*
C#CCOc1ccc(/C=C2/C(=O)N(c3cccc(C(=O)O)c3)N=C2C)cc1OC,-19,26*,-7,9,1,-1
O=C(COc1ccc(Cl)cc1)Nc1ccc(C(=O)NCc2cccnc2)cc1,6,1,8,1,1,6
CCc1cccc(C)c1NC(=S)NCC(c1cccnc1)N(C)C (configuration not stated),-5,8,-1,0,-9,17*
CC(=O)N1CCN(C(=O)c2ccc(OC3CCN(CCc4ccccc4)CC3)cc2)CC1,-14,7,37*,-14,-6,0
SMILES,M1 PAM parental,CHO-K1 Ca antag,CHRM1 antagonist,CHRM1 PAM,M1 ag,M1 ag parental
O=C(CCCc1nc(-c2ccc(Cl)cc2)no1)NC1CCCC1,-5,4,37*,-11,0,17*
COCCNC(=O)C1CCCN(C(=O)c2ccc3c(c2)C(C)(C)CCC3(C)C)CC1 (configuration not stated),8,7,-9,9,-5,1
O=C(NCc1ccncc1)c1cccc(Cn2cc(Br)cn2)c1,19,-9,97*,-20,-5,2
O=S(=O)(c1ccccc1)N1CCC(O)(CSc2ccc(F)cc2)CC1,-11,16,10,-13,-4,18*
Cn1c(/C(C#N)=C(\O)c2cccc(F)c2)nc2ccccc21,-12,-5,-1,9,1,0
C[C@@H](c1ccccc1)N1Cc2ccccc2Oc2cc(Br)ccc2S1(=O)=O,-11,0,4,-3,-4,1
